# Measured values published in PubChem BioAssay (EPA / NIEHS).
# The source holds several records for some structures; these can differ, active in one and inactive in another. Calls of active or inactive are those of the source. Rule for the calls: active = hit-call score of the fitted dose curve at least 0.9, where 1 is the maximum; inactive = score below 0.9.
# How the values were obtained:
# [1] = ATG_CRE_CIS: Attagene CIS-FACTORIAL HepG2 Assay for human cAMP Responsive Element (CRE) binding protein 3 (AID 2282926); details: HepG2 CRE cis-reporter, Attagene multiplexed mRNA; actives raise or lower the signal
# Procedure, shortened: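 Transfected HepG2 were treated for 24 hours, then RNA was extracted and reporter cDNA amplified with sequence-specific primers. Labelled fragments were separated by capillary electrophoresis, and the CRE signal was fitted bidirectionally with DMSO as baseline.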
# [2] = target: CCAAT/enhancer-binding protein beta (Homo sapiens) (UniProt P17676); assay: ATG_C_EBP_CIS: Attagene CIS-FACTORIAL HepG2 Assay for human CCAAT/Enhancer Binding Protein (C/EBP) beta (AID 2282927); details: HepG2 Attagene cis-factorial transcription factor reporter; actives raise or lower the signal
# Chain of CCAAT/enhancer-binding protein beta (Homo sapiens) (P17676 whole entry, looked up, the tested form may be a part): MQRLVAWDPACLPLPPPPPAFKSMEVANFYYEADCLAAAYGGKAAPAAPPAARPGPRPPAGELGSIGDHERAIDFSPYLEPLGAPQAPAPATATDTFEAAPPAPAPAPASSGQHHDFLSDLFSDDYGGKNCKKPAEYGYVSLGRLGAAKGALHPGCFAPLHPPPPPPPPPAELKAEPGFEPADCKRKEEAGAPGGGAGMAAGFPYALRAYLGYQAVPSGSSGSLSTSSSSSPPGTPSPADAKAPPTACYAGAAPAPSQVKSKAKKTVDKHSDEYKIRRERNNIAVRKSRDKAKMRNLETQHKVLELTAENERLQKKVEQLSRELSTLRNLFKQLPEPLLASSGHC
# Procedure, shortened: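 Endogenous C/EBPb-driven reporter transcripts measured in transfected human HepG2 cells at 24 h via RT-PCR and capillary electrophoresis of labelled fragments. Activity fitted in both directions relative to DMSO baseline.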
# [3] = ATG_DR4_LXR_CIS: Attagene CIS-FACTORIAL HepG2 Assay for human Liver X Receptor (LXR), DR4 submotif (AID 2282929); details: HepG2 Attagene DR4 cis-reporter, mRNA transcription; AC50: actives raise or lower the signal unless noted; outcome: actives raise or lower the signal unless noted
# Procedure, shortened: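 Transiently transfected HepG2 liver cells; cis-regulated reporters; 24 h dosing. RT-PCR plus CE read-out of reporter mRNA. DMSO baseline, bidirectional curve fitting.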
# [4] = target: Aryl hydrocarbon receptor (Homo sapiens) (UniProt P35869); assay: ATG_Ahr_CIS: Attagene CIS-FACTORIAL HepG2 Assay for human Aryl Hydrocarbon Receptor (Ahr) (AID 2282930); details: HepG2 AhR cis-factorial reporter transcription; actives raise or lower the signal
# Chain of Aryl hydrocarbon receptor (Homo sapiens) (P35869 whole entry, looked up): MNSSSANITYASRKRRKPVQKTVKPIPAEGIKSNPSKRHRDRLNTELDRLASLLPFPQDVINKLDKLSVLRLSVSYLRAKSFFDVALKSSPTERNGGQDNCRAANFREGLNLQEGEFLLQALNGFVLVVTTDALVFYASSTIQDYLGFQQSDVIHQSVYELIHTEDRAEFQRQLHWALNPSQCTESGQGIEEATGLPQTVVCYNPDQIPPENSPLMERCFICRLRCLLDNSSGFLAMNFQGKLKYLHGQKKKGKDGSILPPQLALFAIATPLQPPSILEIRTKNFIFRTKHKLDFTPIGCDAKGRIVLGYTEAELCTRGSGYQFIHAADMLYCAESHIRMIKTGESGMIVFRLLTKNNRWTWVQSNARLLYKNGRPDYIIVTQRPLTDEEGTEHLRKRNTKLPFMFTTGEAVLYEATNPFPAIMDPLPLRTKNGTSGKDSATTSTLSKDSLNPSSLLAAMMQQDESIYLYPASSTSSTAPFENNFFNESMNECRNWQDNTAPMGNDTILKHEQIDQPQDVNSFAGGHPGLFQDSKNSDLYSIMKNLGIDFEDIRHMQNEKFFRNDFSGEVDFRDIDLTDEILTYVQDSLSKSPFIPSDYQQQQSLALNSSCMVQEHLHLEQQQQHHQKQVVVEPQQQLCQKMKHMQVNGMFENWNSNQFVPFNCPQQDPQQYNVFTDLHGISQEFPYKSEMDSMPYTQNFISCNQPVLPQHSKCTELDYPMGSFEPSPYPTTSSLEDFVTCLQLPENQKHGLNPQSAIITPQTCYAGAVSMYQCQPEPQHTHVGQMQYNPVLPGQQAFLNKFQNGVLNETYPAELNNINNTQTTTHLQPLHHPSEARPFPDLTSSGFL
# Procedure, shortened: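 Reporter mRNA levels, quantified by RT-PCR and fluorescent capillary electrophoresis, reflect endogenous AhR transcriptional activity in HepG2 cells carrying transfected cis-promoter reporter constructs. Readout at 24 h post-dose; gain or loss fitted against DMSO baseline.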
# [5] = ATG_AP_2_CIS: Attagene CIS-FACTORIAL HepG2 Assay for human Activator Protein 2 (AP-2) (AID 2282932); details: HepG2 AP-2 cis-reporter, Attagene transcription factor profiling; AC50: actives raise or lower the signal unless noted; outcome: actives raise or lower the signal unless noted
# Procedure, shortened: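 Step one: transient transfection of HepG2 with reporter transcription units. Step two: 24 h chemical exposure. Step three: RNA extraction, RT-PCR, labelled fragment analysis by capillary electrophoresis; DMSO serves as baseline.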
# [6] = ATG_BRE_CIS: Attagene CIS-FACTORIAL HepG2 Assay for human Bone Morphogenetic Protein (BMP) Response Element (BRE) (AID 2282933); details: HepG2 BMP response element reporter, Attagene transcription factor profiling; actives raise or lower the signal
# Procedure, shortened: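 Multiplexed cis-reporter assay, HepG2, 24 h exposure. mRNA from reporter units quantified via RT-PCR/CE; DMSO baseline; bidirectional curve fit.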
# [7] = target: Retinoic acid receptor alpha (Homo sapiens) (UniProt P10276); assay: ATG_DR5_RAR_CIS: Attagene CIS-FACTORIAL HepG2 Assay for human Retinoic Acid Receptor Alpha (RARE), DR5 submotif (AID 2282934); details: HepG2 Attagene cis-factorial RARE DR5 reporter, mRNA; actives raise or lower the signal;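 for AC50: reporter responds to endogenous RAR alpha beta and gamma in HepG2 not RARA alone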
# Chain of Retinoic acid receptor alpha (Homo sapiens) (P10276 whole entry, looked up): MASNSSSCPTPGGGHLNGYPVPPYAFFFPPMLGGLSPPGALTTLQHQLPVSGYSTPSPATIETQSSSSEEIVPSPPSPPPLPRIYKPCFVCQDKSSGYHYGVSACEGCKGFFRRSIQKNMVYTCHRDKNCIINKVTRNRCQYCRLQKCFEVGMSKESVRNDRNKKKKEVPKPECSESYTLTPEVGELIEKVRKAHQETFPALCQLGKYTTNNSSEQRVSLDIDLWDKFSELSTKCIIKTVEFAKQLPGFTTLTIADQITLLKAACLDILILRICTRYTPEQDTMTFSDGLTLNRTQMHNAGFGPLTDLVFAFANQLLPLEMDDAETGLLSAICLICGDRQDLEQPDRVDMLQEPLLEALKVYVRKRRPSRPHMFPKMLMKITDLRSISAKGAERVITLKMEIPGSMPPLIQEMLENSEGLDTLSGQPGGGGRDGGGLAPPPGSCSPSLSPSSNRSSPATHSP
# Procedure, shortened: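 Reporter transcripts from a DR5-regulated unit, measured via RT-PCR plus capillary electrophoresis, reflect endogenous RAR activity in transiently transfected human HepG2 liver cells. Exposure lasted 24 h; gain or loss of signal scored against DMSO.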
# [8] = target: Transcription factor E2F1 (Homo sapiens) (UniProt Q01094); assay: ATG_E2F_CIS: Attagene CIS-FACTORIAL HepG2 Assay for human E2F Transcription Factor 1 (AID 2282935); details: HepG2 Attagene cis-reporter, E2F reporter RNA transcripts; actives raise or lower the signal
# Chain of Transcription factor E2F1 (Homo sapiens) (Q01094 whole entry, looked up): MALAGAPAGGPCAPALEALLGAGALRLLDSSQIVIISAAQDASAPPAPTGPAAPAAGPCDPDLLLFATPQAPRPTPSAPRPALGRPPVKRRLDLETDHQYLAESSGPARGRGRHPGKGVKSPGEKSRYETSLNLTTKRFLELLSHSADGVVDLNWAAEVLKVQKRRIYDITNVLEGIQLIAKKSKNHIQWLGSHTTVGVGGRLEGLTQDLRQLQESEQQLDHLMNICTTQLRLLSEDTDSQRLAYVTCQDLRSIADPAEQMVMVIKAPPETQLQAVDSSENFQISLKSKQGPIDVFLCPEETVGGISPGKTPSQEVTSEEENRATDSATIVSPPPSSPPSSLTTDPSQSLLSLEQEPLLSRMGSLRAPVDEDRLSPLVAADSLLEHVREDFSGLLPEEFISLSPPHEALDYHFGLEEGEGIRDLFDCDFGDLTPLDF
# Procedure, shortened: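 Total RNA from 24 h-treated, reporter-transfected HepG2 cells undergoes DNase I treatment, oligo(dT) reverse transcription, PCR and 6-FAM primer extension before capillary electrophoresis.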
# [9] = ATG_E_Box_CIS: Attagene CIS-FACTORIAL HepG2 Assay for human Enhancer Box (E-box) (AID 2282936); details: HepG2 E-box cis-reporter transcription, actives raise or lower the signal
# Procedure, shortened: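 DMSO served as negative control and baseline for bidirectional fitting. Human hepatoma HepG2 cells, transiently transfected with cis-reporter constructs, were dosed 24 h; reporter mRNA read by RT-PCR and capillary electrophoresis.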
# [10] = ATG_M_61_CIS: Attagene CIS-FACTORIAL HepG2 Assay for M61 Transcription Factor (Internal Marker) (AID 2282937); details: HepG2 Attagene CIS-FACTORIAL M61 internal marker reporter; actives raise or lower the signal
# Procedure, shortened: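 Multiplexed reporter mRNA assay, HepG2 human hepatoma cells, 24 h treatment. Signal: FAM-labelled, HpaI-digested RT-PCR fragments by CE. Fit: bidirectional, baseline DMSO.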
# [11] = ATG_AP_1_CIS: Attagene CIS-FACTORIAL HepG2 Assay for human Activator Protein 1 (AP-1) (AID 2282931); details: HepG2 Attagene cis-factorial AP-1 reporter mRNA; actives raise or lower the signal
# Procedure, shortened: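 We transfected HepG2 cells transiently with a set of cis-regulated reporter transcription units, dosed them for 24 h, and quantified reporter mRNA via RT-PCR and capillary electrophoresis, scoring gain or loss of signal relative to DMSO.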
# [12] = ATG_CMV_CIS: Attagene CIS-FACTORIAL HepG2 Assay for human CMV (Internal Marker) (AID 2282928); details: HepG2 CMV promoter reporter, transcription factor profiling; actives raise or lower the signal;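 note: endpoint acts as a background internal control marker rather than a target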
# Procedure, shortened: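 CMV internal-marker background readout in transiently transfected HepG2 cells bearing cis-regulated reporter units. Reporter mRNA is measured 24 h after dosing by RT-PCR and capillary electrophoresis, with bidirectional fitting against DMSO.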
smiles,measurement,setting,value
CC[N+](CC)(CC)Cc1ccccc1,outcome,[1],inactive
same,outcome,[2],inactive
same,outcome,[3],inactive
same,outcome,[4],inactive
same,outcome,[5],inactive
same,outcome,[6],inactive
same,outcome,[7],inactive
same,outcome,[8],inactive
same,outcome,[9],inactive
same,outcome,[10],inactive
C=CC(=O)OCCC(F)(F)C(F)(F)C(F)(F)C(F)(F)C(F)(F)C(F)(F)C(F)(F)C(F)(F)F,outcome,[1],inactive
same,outcome,[2],inactive
same,outcome,[3],inactive
same,outcome,[4],inactive
same,outcome,[11],inactive
same,outcome,[5],inactive
same,outcome,[6],inactive
same,AC50,[7],15.2 µM (active)
same,outcome,[8],inactive
same,outcome,[9],inactive
same,outcome,[10],inactive
CC(C)(O)C(=O)c1ccccc1,outcome,[1],inactive
same,outcome,[2],inactive
same,outcome,[3],inactive
same,outcome,[4],inactive
same,outcome,[11],inactive
same,outcome,[5],inactive
same,outcome,[6],inactive
same,outcome,[7],inactive
same,outcome,[8],inactive
same,outcome,[9],inactive
same,outcome,[10],inactive
C[N+](C)(CCCNS(=O)(=O)CCC(F)(F)C(F)(F)C(F)(F)C(F)(F)C(F)(F)C(F)(F)F)CC(=O)[O-],outcome,[1],inactive
same,outcome,[2],inactive
same,outcome,[3],inactive
same,AC50,[4],0.0224 µM (active)
same,outcome,[5],inactive
same,outcome,[6],inactive
same,outcome,[7],inactive
same,outcome,[8],inactive
same,outcome,[9],inactive
same,outcome,[10],inactive
FC(F)(F)C(F)(F)C(F)(F)Br,outcome,[1],inactive
same,outcome,[2],inactive
same,outcome,[3],inactive
same,outcome,[4],inactive
same,outcome,[11],inactive
same,outcome,[5],inactive
same,outcome,[6],inactive
same,outcome,[7],inactive
same,outcome,[8],inactive
same,outcome,[9],inactive
same,outcome,[10],inactive
COc1cc([N+](=O)[O-])ccc1N,outcome,[1],inactive
same,outcome,[2],inactive
same,outcome,[3],inactive
same,outcome,[4],inactive
same,outcome,[5],inactive
same,outcome,[6],inactive
same,outcome,[7],inactive
same,outcome,[8],inactive
same,outcome,[9],inactive
same,outcome,[10],inactive
O=S(=O)(O)c1ccc2cc(O)ccc2c1,outcome,[1],inactive
same,outcome,[2],inactive
same,outcome,[3],inactive
same,outcome,[4],inactive
same,outcome,[11],inactive
same,outcome,[5],inactive
same,outcome,[6],inactive
same,outcome,[7],inactive
same,outcome,[8],inactive
same,outcome,[9],inactive
same,outcome,[10],inactive
CC(C)C=O,outcome,[1],inactive
same,outcome,[2],inactive
same,AC50,[3],26.8 µM (active)
same,outcome,[3],inactive
same,outcome,[4],inactive
same,AC50,[11],61.2 µM (active)
same,outcome,[11],inactive
same,outcome,[5],inactive
same,outcome,[6],inactive
same,outcome,[7],inactive
same,outcome,[8],inactive
same,outcome,[9],inactive
same,outcome,[10],inactive
CCCCCCCCCC=CCC1CC(=O)OC1=O (configuration not stated),outcome,[1],inactive
same,outcome,[2],inactive
same,AC50,[12],66.8 µM (active)
same,outcome,[3],inactive
same,outcome,[5],inactive
same,outcome,[6],inactive
same,outcome,[8],inactive
same,outcome,[9],inactive
same,outcome,[10],inactive
CCCCCCCCC(C)=O,outcome,[1],inactive
same,outcome,[2],inactive
same,outcome,[3],inactive
same,outcome,[4],inactive
same,outcome,[11],inactive
same,outcome,[5],inactive
same,outcome,[6],inactive
same,outcome,[7],inactive
same,outcome,[8],inactive
same,outcome,[9],inactive
same,outcome,[10],inactive
NC(C(F)(F)F)C(F)(F)F,outcome,[1],inactive
same,outcome,[2],inactive
same,outcome,[3],inactive
same,outcome,[4],inactive
same,outcome,[5],inactive
same,outcome,[6],inactive
same,outcome,[7],inactive
same,outcome,[8],inactive
same,outcome,[9],inactive
same,outcome,[10],inactive
O=C1C=CC(=O)N1c1cccc(N2C(=O)C=CC2=O)c1,outcome,[1],inactive
same,outcome,[2],inactive
same,outcome,[12],inactive
same,outcome,[3],inactive
same,outcome,[4],inactive
same,outcome,[5],inactive
same,outcome,[6],inactive
same,outcome,[7],inactive
same,outcome,[8],inactive
same,outcome,[9],inactive
same,outcome,[10],inactive
Cc1cc(Cc2cc(C)cc(C(C)(C)C)c2O)c(O)c(C(C)(C)C)c1,AC50,[1],23.7 µM (active)
same,AC50,[2],31.8 µM (active)
same,AC50,[12],7.15 µM (active)
same,AC50,[3],100 µM (active)
same,AC50,[4],55.6 µM (active)
same,outcome,[6],inactive
same,AC50,[7],11.4 µM (active)
same,AC50,[8],170 µM (active)
same,outcome,[9],inactive
same,outcome,[10],inactive
O=CC(F)(F)C(F)(F)C(F)(F)F,outcome,[1],inactive
same,outcome,[2],inactive
same,outcome,[12],inactive
same,outcome,[3],inactive
same,outcome,[4],inactive
same,outcome,[5],inactive
same,outcome,[6],inactive
same,outcome,[7],inactive
same,outcome,[8],inactive
same,outcome,[9],inactive
same,outcome,[10],inactive
Nc1cc(Cl)c(-c2cc(Cl)c(N)cc2Cl)cc1Cl,outcome,[1],inactive
same,outcome,[2],inactive
same,AC50,[12],2.08 µM (active)
same,AC50,[3],2.65 µM (active)
same,outcome,[4],inactive
same,outcome,[5],inactive
same,AC50,[6],21 µM (active)
same,outcome,[7],inactive
same,outcome,[8],inactive
same,outcome,[9],inactive
same,outcome,[10],inactive
NS(=O)(=O)O,outcome,[1],inactive
same,outcome,[2],inactive
same,outcome,[12],inactive
same,outcome,[3],inactive
same,outcome,[4],inactive
same,outcome,[5],inactive
same,outcome,[6],inactive
same,outcome,[8],inactive
same,outcome,[9],inactive
same,outcome,[10],inactive
Cc1ccccc1C(OCCN(C)C)c1ccccc1 (configuration not stated),outcome,[1],inactive
same,outcome,[2],inactive
same,AC50,[3],135 µM (active)
same,outcome,[3],inactive
same,outcome,[4],inactive
same,outcome,[11],inactive
same,outcome,[5],inactive
same,outcome,[6],inactive
same,outcome,[7],inactive
same,outcome,[8],inactive
same,outcome,[9],inactive
same,outcome,[10],inactive
